USP17 inh: human USP17-like deubiquitinase inhibition; AID 1645855; 6.5% of 47,000 active; purified USP17, Ub-rhodamine cleavage fluorescence, 3 h; inhibition, % at 50 µM
USP28 inh: inhibitors of human USP28 deubiquitinase | purified USP28, Ub-rhodamine cleavage fluorescence, 30 min | AID 1645857 | Q96RU2 | 3% of 47,000 active | inhibition, % at 25 µM
USP30 block: human USP30 deubiquitinase inhibition; Q70CQ3; purified USP30, Ub-rhodamine cleavage fluorescence; inhibition, % at 25 µM; 5.3% of 47,000 active
Target sequence (Q70CQ3 whole entry, looked up): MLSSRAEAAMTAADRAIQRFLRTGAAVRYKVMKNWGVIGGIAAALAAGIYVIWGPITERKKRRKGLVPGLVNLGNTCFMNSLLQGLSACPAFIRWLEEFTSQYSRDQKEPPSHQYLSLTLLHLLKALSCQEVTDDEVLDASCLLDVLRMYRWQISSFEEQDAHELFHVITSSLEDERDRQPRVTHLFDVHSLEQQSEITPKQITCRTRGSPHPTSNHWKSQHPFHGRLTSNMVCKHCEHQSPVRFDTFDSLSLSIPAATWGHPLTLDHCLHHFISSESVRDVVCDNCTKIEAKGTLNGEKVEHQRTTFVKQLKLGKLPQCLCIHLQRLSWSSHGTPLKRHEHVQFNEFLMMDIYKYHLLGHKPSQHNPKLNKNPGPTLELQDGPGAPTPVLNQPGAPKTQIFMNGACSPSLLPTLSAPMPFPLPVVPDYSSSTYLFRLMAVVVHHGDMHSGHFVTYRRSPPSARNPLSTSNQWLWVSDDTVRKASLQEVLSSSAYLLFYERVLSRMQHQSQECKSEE
An asterisk follows results filed as active; i = inactive; / = no result given. Rows were chosen to be rich in hits. Some 11% of all compounds tested hit in one or more screens of this group. Cut-off read from the data, not from the text of the source: active = inhibition above about 30%; inactive = the rest.

SMILES	USP17 inh	USP28 inh	USP30 block
O=C(NCc1cccc(Br)c1)c1ccc(-c2cccnc2)nc1	-0.1	2.9	-0.5
Cc1nnc(-c2ccc3ccn(CC(=O)N4CCN(c5ccccc5)CC4)c3c2)o1	93.2*	23.9	49.9*
Cc1ccc(NC(=O)CSc2nncc3ccccc23)cc1	25.4	-0.1	3.0
COC(=O)c1ccc2c(=O)n(CCCCCC(=O)NCCC3=CCCCC3)c(=O)[nH]c2c1	12.8	-1.8	-1.7
O=C(NC1CCCC1)c1cccc(-c2cnc(NC3CCCCC3)nc2)c1	/	-4.9	3.2
O=C(NC(C(=O)OCc1ccccc1)c1ccccc1)c1ccccc1 (centres undefined)	26.0	8.6	32.3*
CN(C)c1ccc(CNc2nn3c(-c4cccnc4)cnc3s2)cc1	62.7*	66.8*	90.6*
CC(C)(C)C(=O)Cn1c(=O)n(Cc2ccco2)c(=O)c2ccc(C(=O)NC3CCCC3)cc21	-0.2	-6.6	11.8
COc1ccc(CN2CCC(NC(=O)c3ccc(C#N)cc3)C2)cn1 (centres undefined)	2.1	1.8	11.2
CC(=O)Nc1nc2c(s1)CCc1ccccc1-2	20.1	39.3*	10.1
COc1cccc(-n2cnc3cc(C(=O)NC4CC4)ccc3c2=O)c1	72.7*	-4.3	-13.7
Cc1cccc(Nc2ccccc2C(=O)OCC(=O)Nc2ccc(N3CCOCC3)cc2)c1C	12.6	8.0	18.6
COc1ccc(NC(=O)CSc2cn(CC(=O)N3CCCCCC3)c3ccccc23)cc1OC	-10.3	-8.1	6.7
COc1ccccc1C(=O)N1CCn2c(nc3ccccc32)CC1C (centres undefined)	0.0	5.7	5.3
CC(Oc1cccc(F)c1)C(=O)N1CCN(c2ccc3nnc(-c4ccco4)n3n2)CC1 (centres undefined)	7.4	-0.3	-8.1
Cc1cc(Nc2cccc(C(=O)Nc3ccccc3C)c2)n2nc(-c3cccnc3)nc2n1	8.0	25.0	46.1*
O=C(CCN=C1NS(=O)(=O)c2ccccc21)Nc1cccc(-c2nnc3n2CCCCC3)c1	3.5	7.9	10.8
CCOc1ccc(-c2nc(-c3ccc(F)c(F)c3)c(C)s2)cc1	-6.6	-8.1	-3.9
O=C(NC1CCCCCC1)c1cn(Cc2ccccc2)nc1-c1cccnc1	2.2	-2.4	13.5
COc1ccc2cc(CNCC3CCCO3)c(=O)[nH]c2c1 (centres undefined)	-5.4	-5.9	-18.7
Cc1ccn(-c2ccc(NC(=O)c3ccccc3Sc3ccccc3C#N)cc2)n1	50.5*	38.3*	34.9*
CCCn1nnc2cc(-c3noc(CNC(=O)c4cccs4)n3)ccc21	33.3*	15.6	15.2
CC(=O)N1Cc2ccccc2N(C)C(Cc2ccccc2)C1 (centres undefined)	-12.9	-7.8	-32.7
O=[N+]([O-])c1ccc2[nH]cc(S(=O)(=O)Nc3ccc(Cl)cc3)c2c1	-7.4	5.1	3.6
CC(C)(C)c1ccc(Nc2nc(-c3cccnc3)nc3ccccc23)cc1	-13.0	-18.9	-68.3
SMILES	USP17 inh	USP28 inh	USP30 block
Cc1cc(NC(=O)CSc2nnc(-c3ccc4c(c3)OCCO4)o2)no1	11.2	-11.1	-0.2
COc1ccc(CNC(=O)c2ccc(CNS(=O)(=O)c3ccc(NC(C)=O)cc3)cc2)cc1	41.1*	12.5	36.8*
COc1ccc2nc(N3CC(C(=O)Nc4ccc(C(N)=O)cc4)C3)sc2c1	64.9*	32.5*	61.6*
CCn1nccc1-c1cccc(-c2noc(-c3cnccn3)n2)c1	-1.2	16.3	-2.1
COc1cc(O)cc2c1C(=O)OC(C)CCCC(O)CCC2 (centres undefined)	-10.0	-12.9	-17.6
Cc1ccc(C2N3CC4(C)CN2CC(c2ccccc2)(C3)C4=O)cc1 (centres undefined)	18.8	11.3	34.3*
CC(C)Cc1nc2sc3c(SCCN4C(=O)c5ccccc5C4=O)ncnc3c2c2c1CCC2	-0.4	14.7	1.6
CC(=O)c1sc(NC(=O)c2ccccc2-c2ccc(C(F)(F)F)cc2)nc1C	64.5*	17.2	38.5*
Cc1c(C(=O)Nc2ccccc2F)c2ccccn2c1CCc1ccncc1	-163.6	-217.8	i
Cc1ccc2cc(CCNC(=O)c3cccc(Br)c3)c(=O)[nH]c2c1	67.1*	-11.1	-0.9
Cc1cccc(NC(=O)Cn2cc(C(=O)N3CCCCC3)c(=O)c3ccc(C)nc32)c1	2.8	0.2	12.1
O=C(COC(=O)C1CCCN1S(=O)(=O)c1ccc(Cl)cc1)Nc1ccc2c(c1)OCO2 (centres undefined)	22.4	30.0	33.1*
CC(C)Cc1nc2sc3c(SCC(=O)N4CCCCC4)ncnc3c2c2c1CCC2	1.7	25.5	15.3
COc1ccc(C(=O)Nc2ccc3nc(C)c(C)nc3c2)cc1	-4.9	21.4	-9.8
CCc1ccc(N2CC(C(=O)OCc3cc(=O)oc4c(C)c(C)ccc34)CC2=O)cc1 (centres undefined)	30.9*	4.2	45.0*
CCCC(=O)NCC1(N2CCOCC2)CCCCC1	-12.3	-10.6	0.2
CN(C)CCN1[C@H]2CCN(c3ncccn3)CC[C@@H]2Oc2ccccc2S1(=O)=O	1.7	-6.7	-1.9
Cc1ccc(CN2Cc3cc4ccc(C)c(C)c4nc3OC2=O)o1	21.4	12.2	29.0
O=C1NCC2(C/C=C/CCOc3ccccc31)CCN(CC1CCOCC1)CC2	14.2	13.0	29.0
Cn1c(=O)c2c(C(=O)N3CCN(Cc4ccccc4)CC3)cc(=O)n(C)c2n(C)c1=O	6.4	3.1	1.2
Cn1c(=O)c2c(nc3n(-c4ccccc4F)c(-c4ccccc4)cn23)n(C)c1=O	39.0*	1.6	72.4*
COc1cc(C2C3=C(CC(c4ccco4)CC3=O)Nc3ccccc3N2C(=O)CCC(=O)O)cc(OC)c1OC (centres undefined)	-0.1	6.3	-33.9
CC(C)CC(=O)N1CCC(c2nc3c(nnn3Cc3c(F)cccc3Cl)c(=O)[nH]2)CC1	-3.0	0.4	13.3
N#Cc1ccccc1OCC(=O)NC1CCCc2ccccc21 (centres undefined)	-9.4	-8.6	0.8
CC(=O)Nc1ccc(S(=O)(=O)NCc2ccc(C(=O)NCCN3CCCCCC3)cc2)cc1	34.6*	-5.5	-122.8
SMILES	USP17 inh	USP28 inh	USP30 block
CC1Cc2cc(S(=O)(=O)N3CCC(C(=O)NCc4cccnc4)CC3)ccc2N1C(=O)C1CCC1 (centres undefined)	-3.2	1.5	13.1
Cc1ccc(S(=O)(=O)N2CCCC(c3nc(-c4cccnc4)no3)C2)cc1C (centres undefined)	-5.1	-6.5	-2.8
O=C(NCc1nnc(SCC(=O)N2CCN(c3ccccc3)CC2)o1)c1ccccc1F	2.1	-10.6	-18.4
CCOc1ccc(NC(=O)CSc2cc(=O)n(C)c3cc(Cl)ccc23)cc1	46.5*	2.2	17.7
O=C(/C=C/c1ccc2c(c1)OCO2)Nc1nc2c(s1)COCC2	64.9*	22.2	22.9
CC(CNC(=O)c1ccccc1)NC(=O)c1ccccc1 (centres undefined)	6.0	2.2	-0.6
Cc1cc2c(cc1CN1CCCC(c3ncc(C(=O)N(C)C)c(C)n3)C1)n(C)c(=O)n2C (centres undefined)	-13.8	-6.9	-23.9
CCCCN1Cc2sc(NC(=O)Nc3ccccc3Cl)nc2C1=O	-1.0	-3.3	-6.7
Cc1ccc(Cn2c(SCC(C)O)nc3c2c(=O)[nH]c(=O)n3C)cc1 (centres undefined)	1.3	-6.8	12.3
O=C1COc2ccc(NC(=O)N3CCN(c4ncc(C(F)(F)F)cc4Cl)CC3)cc2N1	15.7	18.7	25.6
